# Laboratory results reported in PubChem BioAssay (NCI).
# About 83,000 compounds went through this panel and 20% of them were active in at least one assay; those are over-represented in the sample as a whole.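 The endpoint reported here, percent growth, reads 100 for growth as untreated, 0 for no net growth and -100 for all cells dead.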 The source made the active and inactive calls.
# Tested on: OVCAR-4 ovarian
# Test: NCI-60 one-dose screen, 48 h (100 = growth as untreated, 0 = no growth, -100 = all killed)
# Conditions: 10 µM unless noted
# Protocol: Growth inhibition of the OVCAR-4 human tumor cell line is measured as a screen for anti-cancer activity. Cells are grown in 96 well plates and exposed to the test compound for 48 hours. Compounds are tested at a single concentration, which is 10^-5 M for most compounds. The reported endpoint is percent growth (GI% or GIPRCNT), where numbers from 0 - 100% represent growth inhibition, and numbers from -100% - 0 represent cell death. For example, a value of 40 represents 60% growth inhibition. A value of 0 means no net growth occurred over the course of the experiment. A value of -40 indicates 40% of cells at the beginning of the experiment died by the end of the experiment. A value of -100 means all cells are dead at the end of the experiment.
# NCI-60 Human Tumor Cell Lines Screen was performed using the standard one-dose NCI protocol, which is described in more detail at https://dtp.cancer.gov/discovery_development/nci-60/default.htm.
# Compounds with GIPRCNT values below 10 were considered active. Activity score was based on GIPRCNT using the following formula: […]
# Score is 0 for GIPRCNT values of 100 or above, 50 for GIPRCNT values of 0, and 100 for GIPRCNT values of -100.
row,Compound,growth
1,Nc1n[nH]c2cccc(C#Cc3cccc(NC(=O)c4cccc(OC(F)(F)F)c4)c3)c12,66.7% (inactive)
2,C=C(C)[C@@H]1CC[C@]2(C(=O)NCCCN(CCC#N)CCC#N)CC[C@]3(C)[C@H](CC[C@@H]4[C@@]5(C)CCC(=O)C(C)(C)[C@@H]5CC[C@]43C)[C@@H]12,105% (inactive)
3,Cc1cc(=O)n2nc(-c3c[nH]c4ccccc34)sc2n1,104% (inactive)
4,CCOC(=O)C1=C(C)Nc2nc3ccccc3n2C1c1cccc(Br)c1 (stereo not given),88.9% (inactive)
5,COc1ccc(S(=O)(=O)NCCCNc2nccc(-n3cnc4ccccc43)n2)cc1,77.4% (inactive)
6,COc1ccc(/C=N/Nc2nc(Nc3ccccc3)nc(Nc3ccc(S(N)(=O)=O)cc3)n2)cc1,66.2% (inactive)
7,O=C(C[n+]1ccnc2ccccc21)c1ccc(O)c(O)c1,46.6% (inactive)
8,Cn1nc(Nc2ccccc2)c(C(=O)NN)c1N,99.9% (inactive)
9,O=C(Nc1ccc(F)cc1)c1cc(-c2ccc(F)cc2F)ccc1O,11.2% (inactive)
10,COc1ccc([C@@H]2[C@@H](O)C(=O)N2c2cc(OC)c(OC)c(OC)c2)cc1,59.3% (inactive)
11,Cn1cc2c(c1)-c1c(sc3nc(-c4ccc(NC(=O)Nc5cc(C(C)(C)C)on5)cc4)cn13)CC2,57.7% (inactive)
12,COc1cc(NC2=C(Cl)C(=O)c3nc(C)ccc3C2=O)cc(OC)c1,-93.3% (active)
13,O=C(Nc1ccc(-c2nc(-c3cccc(O)c3)c(-c3ccnc(Br)c3)[nH]2)cc1)c1ccccc1,35% (inactive)
14,Oc1ccc(CSc2nnc(-c3ccc(Oc4ccccc4)cc3)n2-c2ccccc2)c2cccnc12,17.9% (inactive)
15,CCN1C(=O)N(CC)C2SC(N/N=C/c3ccccc3)=NC21 (stereo not given),71.6% (inactive)
16,NS(=O)(=O)Oc1ccc2nc(Nc3ccc(F)c(F)c3)ccc2c1,88.9% (inactive)
17,C=C(C)[C@@H]1CC[C@]2(C(=O)ON)CC[C@]3(C)[C@H](CC[C@@H]4[C@@]5(C)C/C(=C/c6ccc(Br)cc6)C(=O)C(C)(C)[C@@H]5CC[C@]43C)[C@@H]12,75.5% (inactive)
18,N/C(=N\c1nc2ccc([N+](=O)[O-])cc2s1)C(Cl)(Cl)Cl,67.9% (inactive)
19,CC1OC(O[C@@H]2[C@H](O)C(CO)OC(O[C@H]3COC(O[C@H]4CC[C@]5(C)[C@H]6CC[C@]78OC[C@@]9(CC[C@](C)(C=O)C[C@H]97)C(=O)C[C@@]8(C)[C@]6(C)CC[C@H]5C4(C)C)[C@@H](O)[C@@H]3O)[C@H]2OC2OC[C@@H](O)[C@@H](O)[C@@H]2O)[C@@H](O)[C@@H](O)[C@H]1O (stereo not given in full),91.6% (inactive)
20,N#Cc1c(NC(=O)c2ccc(F)c(Cl)c2)sc2c1CCC(=O)C2,-52% (active)

row,Compound,growth
1,Cc1ccc(NC(=O)c2ccc(CN3CCN(C)CC3)c(I)c2)cc1Oc1ccc(-c2[nH]nc3ncnc(N)c23)cc1,96.1% (inactive)
2,C/C(=C(/C)C1CC1CCN(C(=O)c1ccccn1)S(=O)(=O)c1ccc(C)cc1)C1CCCCC1 (stereo not given),83.8% (inactive)
3,CCCCCCNC(=O)Oc1ccc(/C(=C(\C)c2ccc(OC)cc2)c2ccc(OCCN(C)C)cc2)cc1,90.9% (inactive)
4,O=C1c2c(c3c4ccc(Br)cc4oc3c3[nH]c4ccccc4c23)C(=O)N1CCO,89.7% (inactive)
5,Nc1nc(-c2cccc([N+](=O)[O-])c2)c(N=Nc2ccccc2[N+](=O)[O-])s1,-2.02% (active)
6,O=C1c2cc(Br)ccc2-n2c1nc1cc(Br)ccc1c2=O,64.7% (inactive)
7,Cc1ccc(Cc2cnc(NC(=O)/C(C#N)=C/c3ccc(-c4ccc(Cl)cc4)o3)s2)cc1,94.6% (inactive)
8,CCOC(=O)CC(=O)CSC1=NC2C(NN1)N(C)C(=O)N2C (stereo not given),88.9% (inactive)
9,COc1cc(-c2nc(SCc3ccc(C)cc3)[nH]c(=O)c2C#N)ccc1OCc1ccccc1,98.1% (inactive)
10,Cc1cc(NS(=O)(=O)c2ccc(-c3cnc(C4CC4)o3)cc2)ccc1I,59.9% (inactive)
11,Fc1ccc(-c2cc3nc(C(Cl)Cl)nc(-c4cccs4)n3n2)cc1,29.8% (inactive)
12,Cn1cc(-c2nn3cc(-c4cccnc4)nc3s2)c2cc(F)ccc21,104% (inactive)
13,Cc1ccc(NC(=O)c2cc(/C=C/C(=O)NO)cc(C(F)(F)F)c2)cc1Nc1nccc(-c2cccnc2)n1,23% (inactive)
14,COc1ccc(OC)c(NC2=C(Cl)C(=O)C(C)=C(C)C2=O)c1,55.5% (inactive)
15,CC1OC(O[C@@H]2C(O)C(CO)OC(O[C@H]3COC(O[C@H]4CC[C@]5(C)[C@H]6CC[C@]78OC[C@@]9(CC[C@](C)(C=O)C[C@H]97)[C@H](O)C[C@@]8(C)[C@]6(C)CC[C@H]5C4(C)C)[C@@H](OC4OC(CO)[C@@H](O)[C@@H](O)[C@@H]4O)[C@@H]3O)[C@H]2OC2OC[C@@H](O)[C@@H](O)[C@@H]2O)[C@@H](O)[C@@H](O)[C@H]1O (stereo not given in full),-50.9% (active)
16,COc1ccc2oc3c4[nH]c5ccccc5c4c4c(c3c2c1)C(=O)N(O)C4=O,104% (inactive)
17,O=S(=O)(Nc1cc(Cl)cc(Cl)c1)c1ccc(-c2cnc(C3CC3)o2)cc1,63.6% (inactive)
18,O=C(NCCCNc1cc(-c2cn(-c3ccccc3)nc2-c2cccc(O)c2)ccn1)Nc1ccc(F)cc1,30.9% (inactive)
19,O=c1oc2ccc(-c3ccc(F)cc3F)cc2c(=O)n1-c1cccc(C(F)(F)F)c1,13.4% (inactive)
20,Cn1cc(-c2nnc(N)nc2-c2cn(C)c3ccc(F)cc23)c2cc(F)ccc21,97.4% (inactive)
